Assay results as given in paper PMC4336329 (PLoS ONE, 2015).
About 14,000 (4.5%) of roughly 310,000 compounds showed an effect of 50% or more. The effect is printed as a negative number. This is one part of a sample in which strong results are shown more often than they occur.

target: human ether-à-go-go-related gene (hERG) potassium channel (human, UniProt Q12809); test: primary screen, population patch clamp on CHO cells stably expressing hERG; higher = less effect of the substance
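Further: peak tail current of the secondary pulse compared with the same well before compound.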

human ether-à-go-go-related gene (hERG) potassium channel, sequence (Q12809 whole entry, looked up): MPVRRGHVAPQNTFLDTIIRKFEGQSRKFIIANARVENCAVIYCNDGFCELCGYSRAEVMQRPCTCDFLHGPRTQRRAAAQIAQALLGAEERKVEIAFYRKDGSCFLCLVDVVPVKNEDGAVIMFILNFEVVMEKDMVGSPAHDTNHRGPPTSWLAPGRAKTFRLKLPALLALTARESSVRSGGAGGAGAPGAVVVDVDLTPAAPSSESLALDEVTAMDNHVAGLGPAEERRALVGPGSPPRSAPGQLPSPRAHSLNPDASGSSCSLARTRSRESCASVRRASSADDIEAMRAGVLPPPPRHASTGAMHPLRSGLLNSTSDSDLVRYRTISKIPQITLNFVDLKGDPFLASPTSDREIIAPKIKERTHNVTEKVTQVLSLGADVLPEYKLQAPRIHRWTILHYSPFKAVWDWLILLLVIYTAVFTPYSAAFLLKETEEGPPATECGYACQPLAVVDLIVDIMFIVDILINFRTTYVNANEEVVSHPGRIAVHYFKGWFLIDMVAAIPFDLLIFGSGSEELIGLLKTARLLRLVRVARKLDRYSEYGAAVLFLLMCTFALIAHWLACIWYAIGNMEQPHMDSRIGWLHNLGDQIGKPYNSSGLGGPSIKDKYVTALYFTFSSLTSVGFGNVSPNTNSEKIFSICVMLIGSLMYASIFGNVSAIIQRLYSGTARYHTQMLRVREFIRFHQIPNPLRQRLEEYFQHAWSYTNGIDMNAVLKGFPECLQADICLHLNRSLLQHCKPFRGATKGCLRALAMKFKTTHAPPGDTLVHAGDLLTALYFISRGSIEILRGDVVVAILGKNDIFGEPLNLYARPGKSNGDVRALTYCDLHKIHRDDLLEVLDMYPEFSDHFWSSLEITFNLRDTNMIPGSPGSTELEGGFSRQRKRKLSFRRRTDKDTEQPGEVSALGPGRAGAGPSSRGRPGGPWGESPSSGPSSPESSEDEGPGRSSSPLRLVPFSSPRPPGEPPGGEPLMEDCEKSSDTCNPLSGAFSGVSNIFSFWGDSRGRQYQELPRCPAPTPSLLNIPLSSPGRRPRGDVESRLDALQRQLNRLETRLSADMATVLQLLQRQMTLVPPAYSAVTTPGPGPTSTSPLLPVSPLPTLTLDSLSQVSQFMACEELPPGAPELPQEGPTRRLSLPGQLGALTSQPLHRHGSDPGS

Row | Structure (SMILES) | hERG current change (%, negative = inhibition) at 10uM
1 | COc1ccc(C2=Nn3c(nnc3-c3ccncc3)SC2)cc1OC | -70.8%
2 | CCN(CC)CCCNC(=O)c1cn(C)c2ccc(S(=O)(=O)N(C)C)cc2c1=O | 3.07%
3 | Cc1cccc(C)c1OCC(=O)Nc1ccc(N2CCOCC2)cc1 | -4.13%
4 | COc1cccc(-c2nn(Cc3ccccc3)cc2CO)c1 | 8.47%
5 | COc1ccc(C)cc1S(=O)(=O)N(CC(=O)O)c1ccc(C)cc1 | 5.39%
6 | Clc1ccc(OCCn2ccnc2)c(Cl)c1 | -18.9%
7 | COc1ccc(C)cc1Nc1n[n+](-c2ccccc2)c(-c2c(Cl)cccc2Cl)s1.[Cl-] | -55.9%
8 | O=C(CN(Cc1ccc(F)cc1)C(=O)c1ccco1)NCc1ccc(F)cc1 | -40.9%
9 | Cl.Clc1ccc(-c2ccc(CNCC3CCCO3)o2)cc1 (centres unmarked) | -62.4%
10 | Cc1cc(C)cc(NC(=O)Cn2c(-c3ccccc3Cl)nc3ccccc32)c1 | 5.5%
11 | CCCS(=O)(=O)N1CCCC(C(=O)NCCN2CCOCC2)C1 (centres unmarked) | 13.7%
12 | CCC(C)C(NC(=O)C1CCC(C)CC1)C(=O)NC(C(=O)OC)C(C)C (centres unmarked) | -0.903%
13 | Cn1c(/C(C#N)=C/c2ccc(-c3ccc(S(N)(=O)=O)cc3)o2)nc2ccccc21 | -38.1%
14 | O=C(O)c1ccc(Cn2cc(Cl)cn2)cc1 | 18.7%
15 | CCOC(=O)N1CCC(NC(=O)CS(=O)(=O)Cc2nc(-c3cccc(Cl)c3)oc2C)CC1 | -18.3%
16 | Cc1cccc(NC(=O)CSc2nnc(-c3ccco3)o2)c1C | -4.42%
17 | CCn1c(-c2csc(C(C)C)c2)n[nH]c1=S | 37.1%
18 | FC(F)(F)c1cccc(Cn2c3[n+](c4ccc(C(F)(F)F)cc42)CCCCC3)c1.[Cl-] | -17.6%
19 | CC12COC3(C(=O)Nc4ccc(F)cc4)CC1CCC32C (centres unmarked) | -18%
20 | Cl.O=C(CCN1CCCCCC1)Nc1ccc(F)cc1 | -42.8%
21 | Cc1cc(C)c2c(CN3CCN(Cc4ccccc4)CC3)cc(=O)oc2c1C.Cl | -40.8%

Row | Structure (SMILES) | hERG current change (%, negative = inhibition) at 10uM
22 | C=CCn1c(SCC(=O)N2CCN(c3ccc(F)cc3)CC2)nnc1-c1ccco1 | -70.2%
23 | CCn1ccnc1CN(C)Cc1cn(-c2ccc(C)cc2)nc1-c1cccc(C)c1 | -28.1%
24 | Cn1c(=O)c2c(nc(CN3CCOCC3)n2CCN2CCOCC2)n(C)c1=O | 3.09%
25 | Cc1ccc(C(=O)NC2CC(=O)N(c3ccc4c(c3)OCCO4)C2)cc1[N+](=O)[O-] (centres unmarked) | 14.6%
26 | COC(=O)C1C(=O)C=C(Nc2ccc(F)cc2F)CC1c1ccccc1 (centres unmarked) | -16.9%
27 | Cc1ccc(-c2nc(NCCN(C)C)c3ccccc3n2)cc1 | -44.9%
28 | COc1ccccc1NS(=O)(=O)c1cccc(C(=O)NCC(c2ccccc2OC)N2CCCC2)c1 (centres unmarked) | -12.9%
29 | O=S(=O)(c1ccc2c(c1)CCN2)N1CCCC1 | -1.58%
30 | CC(C)CC(=O)CN1C(=O)C2(OCCO2)c2ccccc21 | 13.2%
31 | CN(C)C(=S)Nc1ccc([N+](=O)[O-])cc1 | -0.053%
32 | Cc1sc2nc(CN3CCCC3)nc(N3CCN(S(=O)(=O)c4cccc(F)c4)CC3)c2c1C | -70.1%
33 | Cc1cc(C)cc(NC(=O)CCCCCN2C(=O)[C@@H]3Cc4ccccc4CN3C2=O)c1 | -51.9%
34 | COc1ccc(OC)c(N/C(=N/c2nc(C)cc(C)n2)NC(C)=O)c1 | 14.5%
35 | Cc1ccc(CNS(=O)(=O)c2cc3c4c(c2)CCN4C(=O)CC3)cc1 | -29.4%
36 | CC1CCCCN1Cc1c(O)ccc2c(=O)c(-c3ccc(Cl)cc3)coc12 (centres unmarked) | -69.1%
37 | O=C(COc1ccc(Br)cc1)NNC(=O)c1ccc(-n2cncn2)c([N+](=O)[O-])c1 | -61%
38 | COc1ccc(C(=O)Nc2c3c(nn2-c2cccc(Cl)c2)CS(=O)C3)cc1 (centres unmarked) | -25.6%
39 | CCOC(=O)CSc1nc(C)c2ccccc2n1 | 0.921%
40 | CC1C(=O)N(Cc2ccccc2F)c2ccccc2N1C(=O)c1c(F)cccc1F (centres unmarked) | -6.04%
41 | COc1ccc(CNC(=O)CCc2nnc3ccc(N4CCC5(CC4)OCCO5)nn23)cc1 | 15.1%
42 | O=C(CCn1nnc2ccccc21)Nc1nnc(-c2ccccc2F)s1 | 3.13%

Row | Structure (SMILES) | hERG current change (%, negative = inhibition) at 10uM
43 | COc1ccccc1C1(CCN=Cc2ccc(N(C)C)cc2)CCOC(C)(C)C1 (centres unmarked) | -2.03%
44 | CCc1cc(CNC(=O)CC2C(=O)NCCN2Cc2ccccc2C(F)(F)F)on1 (centres unmarked) | 10%
45 | COC(=O)c1ccc(CN2CCC(CO)(CCOc3ccccc3)CC2)cc1 | -80.1%
46 | O=C(O)CSc1nnc(-c2cccs2)n1-c1ccc(Cl)cc1 | -6.94%
47 | CC(=O)Nc1ccc(Sc2ncccc2C(=O)Nc2cc(Cl)cc(Cl)c2)cn1 | 26.7%
48 | Cn1nc(C(=O)N2CCOCC2)c([N+](=O)[O-])c1C(=O)N1CCOCC1 | -54.4%
49 | COc1cc(NC(=O)C(c2ccccc2)c2ccccc2)c(C(=O)O)cc1OC | 16.7%
50 | CCOc1ccc(-c2cc(C)[n+](CCN(CC)CC)c(-c3ccc(OCC)cc3)c2)cc1.[O-][Cl+3]([O-])([O-])[O-] | -79.3%
51 | Cc1nc(SCCc2ccccc2)[nH]c(=O)c1C | 19.6%
52 | CCOCCCn1c(=NC(=O)c2cccnc2)c(C(=O)OCC)cc2c(=O)n3ccccc3nc21 | -70.1%
53 | Cc1nnc(N2C(=O)C(O)=C(C(=O)c3ccco3)C2c2cccc3ccccc23)s1 (centres unmarked) | -0.387%
54 | Cc1c(C(=O)Nc2ccc(Cl)cc2)c2ccccn2c1CCc1ccncc1 | -5.68%
55 | CCS(=O)(=O)N1CCC(C(=O)Oc2ccccc2OC)CC1 | 18.5%
56 | COCCNc1c([N+](=O)[O-])c(=O)n(-c2ccccc2)c2ccccc12 | -25.2%
57 | COc1ccc(CNC(c2ccccc2)c2ccc(Cl)cc2)cc1 (centres unmarked) | 6.38%
58 | C#CCOC(=O)c1ccccc1C(=O)O | 7.07%
59 | CN(CC(=O)Nc1cccc(C#N)c1)Cc1ccc(Cl)cc1 | -34.1%
60 | CCOC(=O)c1[nH]c2ccc(F)cc2c1NC(=O)CN1CCN(C/C=C/c2ccccc2)CC1 | -80.7%
61 | CCOc1ccccc1N1CCN(C(=O)c2csc(C)c2CC)CC1 | -8.41%
62 | COC(=O)[C@@]1(Cc2ccc(F)cc2)[C@H]2c3cc(C(=O)N4CCCC4)n(CCO)c3C[C@H]2CN1C(=O)c1ccccc1 | -51.4%
63 | Cc1cc(/C=C(\C#N)C(=O)NC2CCCCCC2)c(C)[nH]1 | 9.54%

Row | Structure (SMILES) | hERG current change (%, negative = inhibition) at 10uM
64 | CCn1c(SCCOc2ccc(Cl)cc2)nnc1-c1cccs1 | -53.8%
65 | O=C(CCCSc1nc2ccccc2[nH]1)Nc1ccccc1 | 7.05%
66 | COC(=O)C1=C(N)Oc2cc(C)n(CCc3ccccc3)c(=O)c2C1c1cccnc1 (centres unmarked) | -25.9%
67 | CCCCCCn1c(SCC(=O)c2ccccc2)nc2c1c(=O)[nH]c(=O)n2C | -26%
68 | O=C1c2ccccc2-c2ncnc3c(N4CCOCC4)cc(N4CCOCC4)c1c23 | -60%
69 | O=C(COc1ccccc1)NCC(c1ccco1)N1CCN(c2ccccc2)CC1 (centres unmarked) | -26.6%
70 | Nc1nc(Sc2ncccc2[N+](=O)[O-])n[nH]1 | 3.27%
71 | CCN(CC)Cc1ccccc1CNC(=O)c1cccc(S(=O)(=O)Nc2ccc3c(c2)OCO3)c1 | -71.3%
72 | Cc1ccc(S(=O)(=O)N(CC(=O)NCC2CCCO2)Cc2ccc(F)cc2)cc1 (centres unmarked) | -10.6%
73 | Cl.O=C(Cc1ccccc1)OCCN1CCOCC1 | 20.4%
74 | CN1C(=O)Cc2cc(S(=O)(=O)N3CCN(c4cccc(Cl)c4)CC3)ccc21 | 15.3%
75 | O=C(COC(=O)c1cccnc1Cl)NCC1CCCO1 (centres unmarked) | 10.8%
76 | COc1cc(C(=O)N2CCN(C(=O)c3cc(-c4ccccc4)n[nH]3)CC2)cc(OC)c1OC | -77.6%
77 | O=C(CSc1nc(-c2ccccc2)cc(=O)[nH]1)Nc1ccccc1 | 18%
78 | COc1ccc(CC(=O)OCCN(C)C)cc1.Cl | 11.8%
79 | O=C(Nc1ccc(N2CCCC2)c(Cl)c1)c1ccc2c(c1)OCCO2 | 11.8%
80 | Cc1cc(C)cc(OCC(=O)NCC2CCCO2)c1 (centres unmarked) | -11.8%
81 | COc1ccc(S(=O)(=O)NCc2ccco2)cc1C(=O)N1CCOCC1 | 21%
82 | COc1ccc(/C=C2/C(=O)N=C(N)N2C)cc1OC | 7.3%
83 | CCN(c1ccccc1)S(=O)(=O)c1ccc(Cl)c(C(=O)OCC(=O)c2[nH]c(C)c(C(C)=O)c2C)c1 | -22.6%
